The source of these data is the supplement of paper PMC11417369.

Whole data set: some 25,000 sequences, median “ln(normalized median fluorescence intensity)” near 7.1, cut for the highest 2% near 10. Many of the other results were omitted from the sample, so the highest values are more common in it than they were.

The experiment deals with PfSIP2 AP2 domain 1 (GST-tagged). As to the kind of experiment: gcPBM binding intensity (ln(normalized median fluorescence intensity)); higher = stronger DNA binding. The gist of the method:
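The highest Masliner-normalised natural-log median intensity across replicate spots of either probe orientation is reported as binding intensity. GST-tagged P. falciparum DNA-binding domains expressed in E. coli were applied for 1 h to an Agilent 4 × 180k array of primer-extended double-stranded 36-bp intergenic genomic probes plus negative controls, and bound protein was detected with Alexa488 anti-GST antibody and scanned at 488 nm.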
As to “ATTGTGGCAATATATTGTACATGTAATATAAATATA [XGTACX_site5415]”, the “gcPBM binding intensity (ln)” value stood at 7.06. Turning to “GAAAATATTAAATGAAGTACAATATTTATGTTACTT [XGTACX_site8737]”, the “gcPBM binding intensity (ln)” value was 6.71.

As to “TGATTCTTTTGTATCACACACACTTAGTTTAATTTT [CACACA_site2404]”, the “gcPBM binding intensity (ln)” value came to 6.85. Then TTTTTTGTTACAACAGTGCAAAAAAACCTTAATGTT, with 7.84. On to “TATTTTTAACAGTGCACACATAACTTAATTATATGT [CACACA_site2194]”, for which the “gcPBM binding intensity (ln)” value is 10.6. Take “CTTAATTTAATGAAATGTACATATAAAAATATTATA [XGTACX_site3303]”: the “gcPBM binding intensity (ln)” value stood at 7.11. For the sequence “TACTTTTATATAGAAAGTACATACAATTCATAGAAT [XGTACX_site2182]”, the “gcPBM binding intensity (ln)” value came to 6.98.

Consider “ATATTACACATATATGCACACATTGTAGTTATTTAT [CACACA_site8843]”, for which the “gcPBM binding intensity (ln)” value was found to be 9.43. Turning to “AAGTATTATTTTTATGCATGTGAAGTGCAAAATAAA [TGCATGCA_site198]”, the “gcPBM binding intensity (ln)” value was 9.56. Then “ATAAAAATTGATTATACACACGCGCACCCACAACAA [CACACA_site3536]”, with 11.2; and “AAATATATGTTATATGTGCACTTTTTTTTTTTTTTT [GTGCAC_site9667]”, with 10.4; and “ATATATGTATTTAATACACACAAAACTTTCATTCCA [CACACA_site3531]”, with 6.9. For the sequence “TGTTTATTTTTTTTATGTACTTATTTTTTATTGCAT [XGTACX_site719]”, the “gcPBM binding intensity (ln)” value turned out to be 7.61. For the sequence “ATACTAACATTTTTTTGTACATATAACTATAAAATA [XGTACX_site1033]”, the “gcPBM binding intensity (ln)” value was 7.32. The figure for “TAAAAAAAATCATTCACACATATATGAAAAAAAAAA [CACACA_site5546]” is 6.72. The figure for “ATATGGATTATACATACATGCATACATACATACATA [TGCATGCA_site475]” is 7.1; for “ATATATATATATATATGTACGTACTCAGTTATGCCT [XGTACX_site453]” it is 9.2. Consider “TATATATATTTAAGGTGTACATAAATAACAAAATAT [XGTACX_site2641]”, for which the “gcPBM binding intensity (ln)” value is 7.47. Then “TTTATTTTTATTTTTGTGCACGGGATTAAATAAAAG [GTGCAC_site9842]”, with 10.5; and “ACAAAAAGTTACATACGTACGTAAAATTGTAATAAA [XGTACX_site2358]”, with 6.96.

Regarding “TATTTATATTTATACACACACACAAAAAAAAAAAAA [CACACA_site6817]”, the “gcPBM binding intensity (ln)” value came to 7.22. Then “AAAATAAAAATAAAAGCACACATAAATATATATATA [CACACA_site8409]”, with 8.73.

“TAAAAACATTTAAATTGTACGGAAATAAAAATTTTT [XGTACX_site8225]”: the “gcPBM binding intensity (ln)” value is 6.94. Consider “AATAATAAAAAAAGTGCACACACATAATATATATAT [CACACA_site9100]”, for which the “gcPBM binding intensity (ln)” value was found to be 10.6. Then “TATGAATTTATCTACAACATTTGAAATAAATTAAAA [CACACA_negctrl_site79]”, with 6.72; and “TATATAACCGAGTGCACACACAAAAAAAAAGTGAAC [CACACA_site6806]”, with 11.1.

Regarding “AAATAGTTGTTATGGGTGCAAACCACATATATATAA [GTGCAC_site9428]”, the “gcPBM binding intensity (ln)” value was found to be 11. The figure for “ATATATATTAAAAATAGTACATATAATAAAAATCAT [XGTACX_site4265]” is 7.11; for “AGTATAAATAAATCATAAACATATATATATATATAT [GTGCAC_negctrl_site356]” it is 9.25; for “ACATTCAATCTACTGTGTACATATTAAACTTTGAAA [XGTACX_site2913]” it is 7.49.

With “TCCTAATATATGTATGCACACACAATATATACATAT [CACACA_site9111]”, the “gcPBM binding intensity (ln)” value turned out to be 7.36. Regarding “ATAAAATATATATGCACACACATATATATTTCATAC [CACACA_site3547]”, the “gcPBM binding intensity (ln)” value is 7.24.

In the case of “TCTTACGGATTCATTGTGCACATATATATATATATA [GTGCAC_site9896]”, the “gcPBM binding intensity (ln)” value came out at 9.46. The figure for “ATATATATATATGCATGTACATATATTTGTTATATC [XGTACX_site3197]” is 9.3; for “ATATATATATATTTATGTACATATATTTTTTTTTTT [XGTACX_site8558]” it is 8.71; for “AAAAATAAAGAAACAGGTACGCATATATTAAGATAT [XGTACX_site8097]” it is 7. As to “TTTTGTCAACATTTTTATATTAGGTCTTGAACGATT [GTGCAC_negctrl_site72]”, the “gcPBM binding intensity (ln)” value came to 6.9. For the sequence “TTGGGTGCATATATTTGTACACATTATTTCTATTTT [XGTACX_site3688]”, the “gcPBM binding intensity (ln)” value was determined as 12. Then “TTTTATCATCTTTTTACATTATGTATAAATATTTTC [CACACA_negctrl_site206]”, with 6.99; and “CACCCACCCAGACACACACACACACCCCCACCCATA [CACACA_site367]”, with 7.6; and “ATAATATTCGAGTGTGCACACAAACATACATATATA [CACACA_site3396]”, with 8.79.

As for ATTTCTTTTGTTATAGTGCATAATATTTATGTACGT, the “gcPBM binding intensity (ln)” value was 8.59. On to “ATTTTTTTATTTTGTGCACACACATAAAAATATATA [CACACA_site762]”, for which the “gcPBM binding intensity (ln)” value was determined as 9.99.

Regarding “ACAAGTATTCCTTTTGCACACCTTTCTGCACCTTAT [CACACA_site3873]”, the “gcPBM binding intensity (ln)” value turned out to be 11.7. Take “TAAAAACAAAAATGTTGTACATAATATAAAACAATT [XGTACX_site6380]”: the “gcPBM binding intensity (ln)” value turned out to be 7.04. The figure for “AACTTTTTACAAACAGGTACGCATATATATATATAT [XGTACX_site5081]” is 8.9; for “TATAAAAGTGGACACACACACATATATATATATATA [CACACA_site4673]” it is 9.47. For the sequence “GTGTATTTGGTGCGCACACACATGCAAAAAGAAATA [CACACA_site4768]”, the “gcPBM binding intensity (ln)” value amounted to 11.6. Take “TTTGTTTGGTTTTGGTGTACTTTTTTTTTTTTTTCT [XGTACX_site2050]”: the “gcPBM binding intensity (ln)” value was found to be 7.16.
